About 83,000 compounds went through this panel and 20% of them were active in at least one assay; those are over-represented in the sample as a whole.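 Growth was measured after 48 h exposure to one concentration of compound in 96-well plates. Values under 10 count as active.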 Values without a mark were called inactive. The source made the active and inactive calls.

Some test systems named below: T-47D breast; BT-549 breast; MDA-MB-435 melanoma; SW-620 colon; MCF7 breast; HCT-116 colon; HCC-2998 colon; KM12 colon.
Experiment in all cases: NCI-60 one-dose screen, 48 h (100 = growth as untreated, 0 = no growth, -100 = all killed)
What all share (details): 10 µM unless noted

As to `COc1ccc(C/C(C)=C(\c2ccc(O)cc2)c2ccc(OCCN3CCCCC3)cc2)cc1`, the growth was 53.8% in the test on T-47D breast; 88.3% in the test with BT-549 breast; 82.1% with MDA-MB-435 melanoma; 91.6% in the test on SW-620 colon; 35.2% in the test on MCF7 breast; 46.5% in the test with HCT-116 colon. Moreover, the growth in the test with HCC-2998 colon was 80.8%; in the test on KM12 colon, 91.1%.

On to `N#Cc1c(-c2ccccc2)nc2c(c(-c3ccccc3)nn2-c2ccccc2)c1-c1ccc(N2CCCCC2)cc1`, for which the growth in the test on T-47D breast is 94.5%; in the test with BT-549 breast, 104%; in the test with MDA-MB-435 melanoma, 99.9%; in the test with SW-620 colon, 99.2%; in the test on MCF7 breast, 100%; in the test on HCT-116 colon, 94.2%. Moreover, the growth was 107% in the test on HCC-2998 colon and 103% in the test with KM12 colon.

Regarding `Fc1cccc(CNc2c3ccccc3nc3ccccc23)c1`, the growth in the test with T-47D breast was 42.7%; with BT-549 breast, 77.1%; in the test on MDA-MB-435 melanoma, 48.9%; with SW-620 colon, 22%; in the test with MCF7 breast, 7.9% (active); in the test on HCT-116 colon it was 13.4%. Moreover, the growth is 29.9% in the test with HCC-2998 colon and 48.6% in the test with KM12 colon.

For `O=[N+]([O-])c1ccccc1Sc1ccccc1[N+](=O)[O-]`, the growth was 81.5% in the test with T-47D breast; 100% in the test on BT-549 breast; 103% in the test with MDA-MB-435 melanoma; 110% in the test on SW-620 colon; 108% in the test on MCF7 breast; 94.9% with HCT-116 colon. The growth with HCC-2998 colon is 97.5%; in the test with KM12 colon it was 92.6%.

Regarding `ClC(Cl)c1nc(-c2ccccc2)n2nc(-c3ccccc3)cc2n1`, the growth in the test on T-47D breast was 28.5%; in the test with BT-549 breast, 77.2%; in the test on MDA-MB-435 melanoma, 12%; in the test with SW-620 colon, -35.3% (active); in the test on MCF7 breast, 3.37% (active); in the test on HCT-116 colon, 4.82% (active). The growth was -82.1% (active) with HCC-2998 colon and -32% (active) in the test on KM12 colon.

For `COCCn1cc(-c2csc(-c3c[nH]c4ccccc34)n2)c2cccnc21`, the growth in the test with T-47D breast is 3.06% (active); in the test with BT-549 breast, 21.8%; in the test with MDA-MB-435 melanoma, 2.9% (active); in the test with SW-620 colon, 30.7%; in the test with MCF7 breast, 9.88% (active); with HCT-116 colon, 16.6%. The growth was 42.1% in the test on HCC-2998 colon and 15.6% in the test on KM12 colon.

`CN(C)c1ccc(C(=S)c2ccc(N(C)C)cc2)cc1`: the growth is 74.2% in the test with T-47D breast; 83.5% with BT-549 breast; -13.2% (active) with MDA-MB-435 melanoma; 43.9% in the test with SW-620 colon; 46.4% in the test with MCF7 breast; 57.8% in the test on HCT-116 colon. Besides, the growth with HCC-2998 colon was 70.6%; with KM12 colon, 47.2%.

For the compound `COc1ccc(-c2cc(-c3cccnc3)nc3sc4c(N)c(C(C)=O)c(-c5ccccc5)nc4c23)cc1OC`, the growth was 59.4% with T-47D breast; 34.9% with BT-549 breast; 45.7% in the test on MDA-MB-435 melanoma; 109% in the test with SW-620 colon; 65.3% with MCF7 breast; 67.6% in the test with HCT-116 colon. The growth in the test with HCC-2998 colon was 80.1%; with KM12 colon, 76.2%.

Regarding `Cc1nc([P+](c2ccccc2)(c2ccccc2)c2ccccc2)c(N2CCCCC2)o1`, the growth in the test with T-47D breast is -0.433% (active); in the test with BT-549 breast, 20%; in the test on MDA-MB-435 melanoma, 21.3%; in the test with SW-620 colon, 37%; in the test on MCF7 breast, 10.9%; in the test with HCT-116 colon, 10.9%. Further, the growth is 31.6% in the test with HCC-2998 colon and 10.1% in the test on KM12 colon.

Turning to `O=[N+]([O-])c1ccccc1Nc1ccc2ccccc2c1`, the growth in the test on T-47D breast was 91.1%; in the test with BT-549 breast, 84.8%; in the test on MDA-MB-435 melanoma it was 99%; in the test on SW-620 colon, 83.8%; in the test with MCF7 breast, 74.9%; with HCT-116 colon it was 82.9%. The growth was 105% with HCC-2998 colon and 99.4% in the test with KM12 colon.

In the case of `Cn1c2ccccc2c2c3c(c4c5cc(Br)ccc5n(C)c4c21)C(=O)N(O)C3=O`, the growth was -11.2% (active) in the test with T-47D breast; 41.2% with BT-549 breast; 22.8% in the test on MDA-MB-435 melanoma; 18% in the test with SW-620 colon; 10.7% with MCF7 breast; 4.46% (active) with HCT-116 colon. The growth with HCC-2998 colon was 57.5%; with KM12 colon it was 34.1%.

`N#Cc1c(-c2ccc(Br)cc2)nc2c(N=Nc3ccc(S(N)(=O)=O)cc3)c(N)nn2c1N`: the growth is 31.5% with T-47D breast; 73.8% in the test with BT-549 breast; 56.2% with MDA-MB-435 melanoma; 44.1% with SW-620 colon; 31.6% in the test with MCF7 breast; 24.9% in the test with HCT-116 colon. Further, the figures for the growth in the test on HCC-2998 colon and in the test with KM12 colon were 61.8% and 51.8%, respectively.

Consider `COc1cc(OC)c2c(=O)c3c(CC=C(C)C)cc(OC)c(O)c3oc2c1`, for which the growth was 57.7% in the test on T-47D breast; 77.5% with BT-549 breast; 53.9% with MDA-MB-435 melanoma; 99.7% with SW-620 colon; 78.5% in the test with MCF7 breast; 81.6% in the test with HCT-116 colon. Besides, the growth with HCC-2998 colon is 106%; in the test with KM12 colon it was 66.4%.

In the case of `C=C1C(=O)O[C@H]2[C@H]1CC/C(COC(=O)NCc1ccc(Cn3c(=O)sn(-c4ccc(I)cc4)c3=O)cc1)=C\CC[C@@]1(C)O[C@@H]21`, the growth in the test on T-47D breast was 45.2%; in the test with BT-549 breast, 74.5%; with MDA-MB-435 melanoma it was 80.9%; in the test with SW-620 colon, 3.86% (active); in the test on MCF7 breast it was 38.6%; in the test on HCT-116 colon, 28.3%. For the same compound, the growth in the test on HCC-2998 colon was 105%; in the test with KM12 colon, 98.4%.

For the compound `CCN(CC)CCOc1ccc(/C(=C(\C)Cc2ccc(OC)cc2)c2ccc(OC(=O)NCc3ccccc3)cc2)cc1`, the growth with T-47D breast was 40.6%; with BT-549 breast, 77.4%; with MDA-MB-435 melanoma, 40.7%; in the test on SW-620 colon, 57.6%; in the test with MCF7 breast it was 20.6%; in the test with HCT-116 colon, 25.3%. The growth with HCC-2998 colon was 70.6%; with KM12 colon it was 63.4%.

Consider `C=CC(CC(c1ccccc1)(c1ccccc1)c1ccccc1)N(CC)CC` (stereo not drawn), for which the growth in the test with T-47D breast was 59.3%; in the test on BT-549 breast it was 64.4%; in the test with MDA-MB-435 melanoma, 79.2%; in the test on SW-620 colon, 55.4%; in the test with MCF7 breast, 73%; with HCT-116 colon, 43.9%. Also, the growth was 69% in the test on HCC-2998 colon and 58.8% with KM12 colon.

Source of the values: PubChem BioAssay (NCI).
